For 108 sequences, z-score results are on record in PubChem BioAssay AID1508600 (Functional Genomics Laboratory (NCATS/FGL), 2020).

Among all 53,000 sequences or so, about 3,700 (7%) were called active. This is one part of a sample in which actives are shown more often than they occur.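 How the source made its calls: active means gene knockdowns whose robust z-score for IL-1 alpha signal is at least 2 or at most -2, so actives lie on both sides; inactive means the rest.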

This assay can be described thus: Components of the Cytosolic LPS Sensing Pathway: Gene Identification via Genome-wide siRNA Screen.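 Further: robust z of the log signal after scaling to non-targeting control siRNA wells of the plate.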 Particulars: RAW264.7 macrophages, IL-1a HTRF, actives lie on both sides, screened at 100 nM (by protocol), cells primed 5 h with Pam3CSK4 first. The gist of the method: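 RAW264.7 mouse macrophages reverse-transfected with single siRNAs (100 nM final) for 48h, primed with Pam3CSK4 for 5 hours, then transfected with LipidA for 24 hour. Supernatant IL-1a read by HTRF; values normalized to negative-control median, log-transformed robust z-scores.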
(TR-FRET usually uses a lanthanide donor and a delayed reading to cut background.)
As for CCACCAGAUACAUAUUUGUTT against Gnpnat1, the z-score was -0.352 (inactive).
The result for GGGAGCAGUCUUCCCUCAUTT against Cox8a reads -1.44 (inactive); that for GGCUUUAAGAAUGUAUCGCTT against Dpp3, -0.751 (inactive); that for GCUAAGAUUGUCAUGAUGUTT against Bambi, -1.02 (inactive).
With GGACUGUCCUCCAAUUUGCTT against Nat8f3, the z-score is -2.6 (active).
As to GAAUGUCUGAGCAAGGAGGTT against Arpp21, the z-score was 0.227 (inactive).
For CCUGUAUGGAGUAAUGGAATT against Eif4ebp3, the z-score is 0.13 (inactive).
As for GGAGUUAGAAACUCAUUUUTT against Ppargc1b, the z-score was 1.5 (inactive).
The result for CCGACAUUCGAGUUUUGCGTT against Rrp9 reads -0.532 (inactive).
Consider CCCAAAUACUCCAAUUAUATT against Fzd3, for which the z-score is 0.289 (inactive).
On to GGUCAUUCCCAUUAAACAGTT against Emc8, for which the z-score was -2.57 (active).
Turning to GGAGAUUUAUACACACUUGTT against Snx17, the z-score was 0.615 (inactive).
Take GGGUUAGGUUGGGAUGGAUTT against Ccnd3: the z-score is -0.466 (inactive).
GGCAAGCCAGAGAAACUGATT against Rbm42: the z-score is 6.18 (active).
Then GUUCAAGAGGGAGCUGGAATT against Pomc, with 0.842 (inactive); and GGGCAACAUUUUUCAGUGCTT against Prox1, with 0.722 (inactive); and GCAUGUAGACUACAACGUGTT against Myoz1, with -1.27 (inactive).
The result for GCUGCUAAUAUCAAUAACGTT against Prf1 reads -0.809 (inactive).
Consider GGAUUCACUAGCAUUGUAGTT against Guca1b, for which the z-score is -0.725 (inactive).
Regarding GGACUGUGCAACUUUGUGGTT against Timp3, the z-score was -0.634 (inactive).
For GGUAAACGAUGUACAGUUGTT against Notch2, the z-score was 2.6 (active).
On to GGUCGUGAUAAACAUAUCATT against Cep85, for which the z-score is -1.1 (inactive).
On to GGUUCAAGGCAACACUGUGTT against Ankrd13d, for which the z-score was -1.54 (inactive).
Then GCCGUUUCGUGUGGUAUUUTT against Tm4sf1, with -2.64 (active); and GGUUCCUGGGAACCUAAGUTT against Med25, with 2.02 (active); and GGGUCACUUGGAUUGUGGATT against Tmx2, with -0.0195 (inactive).
In the case of GGUUCUUUCGACUUCCUGCTT against Ccbe1, the z-score is -0.166 (inactive).
Then GGUUCUGCACAUCUGAACATT against Cst3, with -0.109 (inactive); and GGAAGAGUGACCUUAAGUCTT against Arhgap30, with 2.29 (active).
Turning to GGGCUACUACAAUGAGUACTT against Phospho1, the z-score was 0.412 (inactive).
The result for GGAUAACACCACCAACUAUTT against Akap8l reads 0.456 (inactive); that for GGAAAACCAACAAAGCAAATT against Pde10a, -0.692 (inactive).
Then CCCAUCAAUGCUGUUAAUUTT against Entpd5, with 0.128 (inactive); and GGACCUAUACAAGGGAGGUTT against Il1f10, with 1.17 (inactive); and GGCUCCUAACUCACUGGGATT against Ormdl1, with 0.0548 (inactive).
GGAGGAAAAUGAUGGAGAGTT against Lysmd1: the z-score is 2.28 (active).
Consider GGCAUCCACCCUAAGGUCATT against Keap1, for which the z-score was 1.03 (inactive).
Then GAAAACUCAAACAGCAUAUTT against Vmn1r216, with 0.833 (inactive); and GGUAUGGAUCAAGGUUCUUTT against Gja6, with 3.21 (active); and GGUCCUCCAGUUAAUGUCATT against Glra3, with -0.916 (inactive).
The result for GGACUUCUACCCAGCGAUATT against P3h4 reads -0.536 (inactive); that for “GCCAUCCUUCCAUUUAAGATT against Wdyhv1”, -0.478 (inactive).
Then GGCUGCUGUCAUUAUUUGUTT against Terf2, with -0.768 (inactive).
Regarding GCUGGUUAUUCUCUUAUAGTT against Cavin2, the z-score is 1.97 (inactive).
Take GCAGUAGUCUUGGAAUUAATT against Bhlhe41: the z-score is 2.15 (active).
The result for CGGUCCUGAAUGAUCCUACTT against Gp2 reads 0.969 (inactive); that for CCAAUGCCGCCAGAAGUUATT against Siah2, 0.295 (inactive); that for GGUUGAUGAGUUUAGGUUUTT against Cpsf2, 0.264 (inactive).
GGAUGAAACGGGUGCCUAUTT against Kctd5: the z-score was 3.33 (active).
Take CCCACUAAGGAGAUCAGUUTT against Lasp1: the z-score was 1.32 (inactive).
Then GGCAGAUUACUCUGAAUGATT against Prdx4, with 0.326 (inactive); and GGGACUGUAAUACCAUGAUTT against Rnase10, with 0.0343 (inactive); and GGAGAAAAGAGGCUUCCAGTT against Lad1, with 0.754 (inactive).
The result for CGUAGACUCCAAGCUCAAUTT against Ddx54 reads -1.31 (inactive); that for GGAGUACGUGAUUGCUCUGTT against Rcvrn, -2.45 (active).
In the case of GGACCAUCACUUCCAGCUATT against Rab1b, the z-score is -0.726 (inactive).
On to “GGCAGAGCUUGGAGUAUCUTT against Gtpbp4”, for which the z-score is 1.31 (inactive).
The result for CGAAGAAAACCAUAAGGACTT against Bdnf reads -0.876 (inactive); that for GGAAAUUCACACAGAUGAATT against Mtmr12, -1.27 (inactive); that for GGUUGCUGGAUGUCAUCUCTT against Hpn, -2.05 (active).
With GGCAAAAGGGACAAAAACUTT against Gadd45a, the z-score is -1.64 (inactive).
Consider GGAUAUGGACUAUUCACGGTT against Dgat1, for which the z-score is -1.32 (inactive).
As to GGUGAAUGUGUGGAUUAUCTT against Itih2, the z-score is -0.684 (inactive).
The result for GGUACUUCCUCAUUUACCUTT against Zdhhc4 reads 0.541 (inactive); that for GGACGAUUCUUUUCUCCAGTT against Surf1, -2.07 (active); that for GGAAGAUGUUAAGAGUUACTT against Slc1a3, -0.865 (inactive).
Take GGCACAAAAGAAGAAGAUGTT against Retsat: the z-score was -1.7 (inactive).
Then GGAAACCUACCGUUACCUATT against Kcnj5, with -0.181 (inactive).
Consider GGUGACCACUUUUAUCUGATT against Olah, for which the z-score was 0.601 (inactive).
Consider GAGCUAAGCAAGAUGCUAGTT against Sox17, for which the z-score is 3.97 (active).
The result for GGUCCUCCCAUAAUCUAGUTT against Lrrc75a reads 1.18 (inactive).
Regarding GCUACGCAAUAAGACCACATT against Lamc3, the z-score was 2.25 (active).
Then CCUGUCUGUUUGAGGACGUTT against Adora2a, with -0.701 (inactive); and GGAAGUAGGCAGCAUCAUCTT against Pcbp1, with 1.13 (inactive).
Then GCCUGAUUCAGAGUAUAAATT against Col14a1, with -1.24 (inactive).
For the sequence GGAGAUCAGCAGUUCAUUUTT against Csprs, the z-score was -1.66 (inactive).
The result for GGAUAACAGCAAGCUGGCGTT against Taldo1 reads -0.585 (inactive); that for GGUUCUGCUGGACAACUUUTT against Cyp46a1, -0.377 (inactive); that for GCCUGAAAUCAACUCCACCTT against F2, 2.21 (active).
Consider GGACAACUACAUUGUACUGTT against Insr, for which the z-score was -1.16 (inactive).
Then CGACCUUCAAGGCAAUAUUTT against Anapc2, with -0.573 (inactive); and CCGCCUCUUACCGAAGUUCTT against Mettl4, with 3.04 (active).
On to CGAGAACAGAGGUUUUUAATT against Mxi1, for which the z-score is 0.0641 (inactive).
As for GCGGUCUGUGGUCUUAAAUTT against She, the z-score was -0.449 (inactive).
Then GGACCCAUUGGUCAUCAUATT against Tent5b, with 0.18 (inactive); and GGAUGAAAUUGGAAAGGGCTT against Camkk2, with -0.0472 (inactive); and GGAAGAAGCAACCACAUUCTT against Evl, with 0.898 (inactive).
In the case of CGCAAAAACUGGUGUAACCTT against Arhgef1, the z-score is -0.958 (inactive).
On to GGCUAUGGAGUUCACCACATT against Krtap5-5, for which the z-score is -2.66 (active).
The result for CCUGGAGAGUGAUACGUUCTT against Serpina1f reads -0.228 (inactive); that for GGCAAUUCUUAACCUGUCCTT against Tacc1, -2.75 (active).
Turning to GGUGCUUCACAGAAUGUGUTT against Olfr784, the z-score is -1.8 (inactive).
For the sequence CCCACAGAAUCACUCCAAGTT against Utp14a, the z-score was -0.211 (inactive).
Then GGUGGAAGCACAGAGUUGCTT against Prdm15, with 2.14 (active); and GGAAAAGAAAGCAAAGAGATT against Dach1, with -1.15 (inactive); and CCUGUUUAAACUCUGCGGATT against Vit, with 0.678 (inactive).
Then GGCAUGGAAUAUGAUGUUATT against Nlrp9b, with -1.72 (inactive); and CCAAUAAAAUUGGUGUUCCTT against H13, with 0.18 (inactive); and GGUGAUGUAUAUUGAGUCUTT against Sdcbp2, with 0.149 (inactive).
Then CCCUCGUCUGAAAUGGAAATT against Nploc4, with -2.02 (active); and UCACAACUGUCUGUUCUCATT against Klk1b3, with -1.19 (inactive).
Take GGGCUGACUUCCUAUGACCTT against Adra2c: the z-score is 2.14 (active).
GGAAAUGCUCCUCUAGGAUTT against Ppcs: the z-score was 0.039 (inactive).
Then GACCCGCUGCUGCUCAAAUTT against Cdc42ep5, with -0.178 (inactive); and GGAAAAGUCCCGUAUGGAGTT against Gcc1, with -3.14 (active); and GCAUAUGCGAACAGUAAAATT against Rab28, with -0.182 (inactive).
Then GCAACUUAAAGGCAUCUCCTT against Sntn, with 1.53 (inactive).
With GGGAUGAGUUCUUGUAAAUTT against Unc50, the z-score was -1.32 (inactive).
